# The supplement of paper PMC11417369
# Whole data set: some 25,000 sequences, median “ln(normalized median fluorescence intensity)” near 9.7, cut for the highest 2% near 11. Shown is part of a subset that was picked to be rich in the highest values.
# Tested on: PfAP2-HC AP2 domain (GST-tagged)
# Test: gcPBM binding intensity (ln(normalized median fluorescence intensity)); higher = stronger DNA binding
# In short: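 Alexa488 anti-GST antibody, scanned at 488 nm, detected GST-tagged P. falciparum DNA-binding domains that had been expressed in E. coli and incubated for 1 h on an Agilent 4 × 180k array. The array carried primer-extended double-stranded 36-bp intergenic genomic probes and negative controls. Binding intensity is the highest Masliner-normalised natural-log median intensity across replicate spots of either orientation of each probe.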
row,Sequence,gcPBM binding intensity (ln)
1,GTAATGAAACATTGCACACATATAATAATATAATAT [CACACA_site1422],9.84
2,ACTAATATGTATATATATATATATATATATATATAT [CACACA_negctrl_site141],9.58
3,ATATATATATATATGTGTACATATATATATCATATG [XGTACX_site3126],9.68
4,TAATTTTTTTTTTTTTTTTTTGTACTTCATTTTTAT [CACACA_negctrl_site1395],9.58
5,TATAAATATAAATACACACACACATCAATACAGATA [CACACA_site5850],11
6,AATATAAATAAACACACACACATATATATATATATT [CACACA_site2906],11
7,TACACCAAAAAAAAACGTACAAAATCCCACCCAGAC [XGTACX_site4622],11.1
8,CACATATATACACATACACACACACCCATACACCCA [CACACA_site8505],11
9,AGCACAGACGGACACACACACACACCCACAGACACA [CACACA_site4358],11.4
10,AGCAGACACCAACACACACACATATATATATATATA [CACACA_site337],10.5
11,ATAAATGACAGACACACACACAAAAAAAAAAAACAA [CACACA_site2626],11.5
12,TATAAATATAGACACACACACACCAAAGCGTAGCGC [CACACA_site6179],10.3
13,AAATGGGTTTATTTAACACACAAAAGAAAAAATATA [CACACA_site1938],9.77
14,TCATAGTAGAAACACACACACACACCCATATATATA [CACACA_site1737],11.3
15,ATAATATGAAAACACACACACACACTAGAAAAAAAA [CACACA_site5153],10.9
16,GATATGTACTAATACACACACATATATATATATATA [CACACA_site1022],10.2
17,TATATATATATAGACACACACACACCCATATATATA [CACACA_site4117],10.9
18,CATACATACAAACACACACACATATATATATATATA [CACACA_site43],10.2
19,GAAATAAATATATATGCATGTACTTTAATATTATTA [TGCATGCA_site904],9.66
20,ATATATTTATATTGTACACACATTTATGCATATATA [CACACA_site7502],9.96
21,AAATAAATGAAACACACACACACAAAAAAAAAAAAC [CACACA_site2625],10.9
22,ATTTTTTCTTTTTTTTTTCCGTTTTTTTGGACATTT [CACACA_negctrl_site1174],9.75
23,AAAAAAAACGGACACACACACATAAATATATATAAA [CACACA_site4260],11.3

row,Sequence,gcPBM binding intensity (ln)
1,TATAAGAGAATATATACACACAAAAATAAATACAGT [CACACA_site5000],10.9
2,CAAAAGGATAGGCACACACACACACCCATATATATA [CACACA_site2199],11.1
3,AAGATTTGAAAAAATACACACAATAAAAAAATAAAA [CACACA_site3281],10.1
4,CTCCTTTCAAAAAAATGTACATGTTTACATTTCAAG [XGTACX_site7342],9.55
5,ACAAATAAATATTCGCGTACTTATATAATATTACGA [XGTACX_site6428],9.66
6,TATATAAACACGTACACACACATATCTGTATTTATA [CACACA_site5858],10.4
7,AAAAAATATAAAAAAACACACAAAAAAAAAAAAAAA [CACACA_site1382],9.71
8,TACAAACAGACATATACACACAAAAAAAAAATAAAA [CACACA_site2562],9.89
9,TTATGCAATTTGTATTGTACATTCATGATATTAATA [XGTACX_site5070],9.53
10,AGCACACCCACAAAAACACACACAAAGGTGTTCTTA [CACACA_site8355],10.5
11,GGTACATACAAACACACACACAAAAAAAAAAAAATA [CACACA_site1577],10.3
12,ATTTCATACAGACACACACACAAACAAACATATATA [CACACA_site979],11.2
13,TGCAGTCTGGAGAAAAGTACACAGTATCTGGTAGCT [XGTACX_site2013],9.58
14,TACACGCAGAAACACACACACACACCCATATATATA [CACACA_site637],11.4
15,TTTTAATTAAGACACACACACACATATAAATATGTA [CACACA_site7144],11
16,AATATATATATAAATAATATACCTATATATTTTTTG [XGTACX_negctrl_site407],9.61
17,TCATTCATAAAAATAACACACAAAAAAAAAAAAAAA [CACACA_site1800],9.62
18,AAATATATATACCACACACACATACCTCTATTTGTA [CACACA_site1854],11.1
19,ATTAAATAAAAAAACACACACATATATACATATATA [CACACA_site3445],10.6
20,AATGGAAAAATAGGCACACACACATAAATACAGATA [CACACA_site4844],11.2
21,AAAAAATTAACCGTAACACACACACCGATATATATA [CACACA_site9312],10.5
22,TATATTCTTTTAAACAGTACACACACACATATATAT [XGTACX_site1701],11.1
23,AAAAATATAAACTGCACACACAAAAAAAAAAGAGAA [CACACA_site1367],10.3

row,Sequence,gcPBM binding intensity (ln)
1,CTAAAACAATAAATCACACATACATAGGATAATATA [CACACA_site4247],9.81
2,TACATATACATATACACACACACACCCAAATAAATA [CACACA_site1344],10.5
3,AATACAATTTTTAACACACACACAATAATACAGATA [CACACA_site4823],11.2
4,AAACCGTGGGAGCACACACACACACCCACCCATATA [CACACA_site332],10.4
5,TGGAAAAATAGGCACACACACATATATACATATATA [CACACA_site1297],10.5
6,ATTTGGCATAGACACACACACACACGCACGCACATA [CACACA_site6424],11.1
7,CAAACACCCAAACACACACACACATACATACATACA [CACACA_site8044],10.7
8,GGAATAATATAAAACACACACATAAATATAAATATA [CACACA_site3376],10.7
9,ATAAACAGATCATATACATGCATATATGTAGAATAA [TGCATGCA_site157],9.82
10,TTTTTAAAATATTTAACACACAATTTTAATGCATAA [CACACA_site6036],9.61
11,TATATATATATATATTGTACTATATAGTATCTTTTT [XGTACX_site1646],9.78
12,TATTTTTAATATTTTGCATGCAGTATTTTATAAAAT [TGCATGCA_site250],9.52
13,AATAAAAAAAAATGCACACATATATATATATATATA [CACACA_site2421],9.71
14,ATTTCGTTCTTTTATGCACACTCAACATATAAATTA [CACACA_site8322],9.93
15,TATACATATATATACACACACACATATATATATATA [CACACA_site1299],10.1
16,AAAATATATTAAGGCACACACATACAGATATATATA [CACACA_site5951],11.1
17,TTATATATATATGTATGTACTTATAACTTTTATTAG [XGTACX_site3190],9.6
18,TATTAGATATAATATATACACACCAACGAACGAAGA [CACACA_site1134],10.1
19,AAAGAAAGAAAGAATACACACACACCGATATATATA [CACACA_site9246],10.3
20,AAATATAAAAAATATACACACATATAAAATCTATAT [CACACA_site7406],9.91
21,AATTCACATGTGAACTAAAAGAATATTATATATATA [CACACA_negctrl_site1632],9.55
22,TGATAATAAGCATACACACACACACTAAAAAAAAAA [CACACA_site6478],10.9
23,CAATATAAAAGACACACACACAAACATATATTTATA [CACACA_site7697],11.3

row,Sequence,gcPBM binding intensity (ln)
1,AAACTATTCACTATAATACATTAGAAGTGAATAAAA [TGCATGCA_negctrl_site498],9.64
2,AATTAAATTACTTATACACACATAAAATGCCTGTAT [CACACA_site6597],9.84
3,AAAAAAAAAAAAAACACACACACACCCAAATATATA [CACACA_site1169],11.3
4,ATTTTAATATAAAATACACACTACTATTATAAATAT [CACACA_site4917],9.64
5,TAGAATAATCCTTACACACACACACCCACGAATAAA [CACACA_site483],10.5
6,GTATTCAAAAGTGAAACATGCAATAATATATATATA [TGCATGCA_site617],9.63
7,AAAATTTATGGAAGGTGTACTGTTAATTATGTATAT [XGTACX_site6446],9.74
8,AAACTTGACGGACACACACACACATATATAAAAAAA [CACACA_site4577],11.6
9,TATACGCATATATAAACACACAAAAAAAAAAAAAAA [CACACA_site2026],9.43
10,AAAAAAAAAAAAAAAACACACATAAAAATATAATAA [CACACA_site3855],9.9
11,GAATATTAAACAAACACACACACATATATATATATA [CACACA_site3382],10.7
12,CTCAACATATACGTAACACACATATAAATATAAATA [CACACA_site7749],9.89
13,ATAGAATAAATTTTGTCATTTATTCCTTATATATAA [GTGCAC_negctrl_site227],9.56
14,TAACATATCTTTAATACACACTTAAAAAAGTACTTA [CACACA_site4532],9.41
15,TGCATATGCATTATTTGTACATATGTAGATAATTAT [XGTACX_site6930],9.63
16,CGGTATTTTTTAATTTGTACGCATATACAATAATTA [XGTACX_site8603],9.54
17,ATATACTATTAACCACATATGTGTGTTAATTTATAT [GTGCAC_negctrl_site315],9.79
18,TATATATATATATATACACACATATATATATTTATA [CACACA_site627],10.2
19,TATATTATCAAAATGGTGCAATAATTTCTATATTAT [GTGCAC_site9772],9.49
20,TATATGTTATATTTAACACACATATAAGGTACATAT [CACACA_site612],9.83
21,TACAAAAGCTATAACATTCACCACATTATAAAAATA [CACACA_negctrl_site1112],9.78
